# Source: PubChem BioAssay (Sanford-Burnham Center for Chemical Genomics)
# CYP2C9 inh = blockers of cytochrome P450 2C9 activity – biochemical, luminescence, ADME assay, primary screen; inhibition, % at 5 µM; P11712; hit rate 20% among 96,000; CYP2C9 Supersomes, luciferin-H conversion;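 active = blocking of liver enzyme CYP2C9 beyond about 50% at 5 µM, limit read from the data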
# PLAP act = PLAP enzyme activators, biochemical, luminescence, HTS; hit rate 1.2% among 96,000; activation fold at 20 µM; purified PLAP enzyme, luminescent substrate read-out; active compounds read high; Alkaline phosphatase, placental type (Homo sapiens), P05187; in the data active = activation fold above about 2
# Target sequence (P05187 whole entry, looked up): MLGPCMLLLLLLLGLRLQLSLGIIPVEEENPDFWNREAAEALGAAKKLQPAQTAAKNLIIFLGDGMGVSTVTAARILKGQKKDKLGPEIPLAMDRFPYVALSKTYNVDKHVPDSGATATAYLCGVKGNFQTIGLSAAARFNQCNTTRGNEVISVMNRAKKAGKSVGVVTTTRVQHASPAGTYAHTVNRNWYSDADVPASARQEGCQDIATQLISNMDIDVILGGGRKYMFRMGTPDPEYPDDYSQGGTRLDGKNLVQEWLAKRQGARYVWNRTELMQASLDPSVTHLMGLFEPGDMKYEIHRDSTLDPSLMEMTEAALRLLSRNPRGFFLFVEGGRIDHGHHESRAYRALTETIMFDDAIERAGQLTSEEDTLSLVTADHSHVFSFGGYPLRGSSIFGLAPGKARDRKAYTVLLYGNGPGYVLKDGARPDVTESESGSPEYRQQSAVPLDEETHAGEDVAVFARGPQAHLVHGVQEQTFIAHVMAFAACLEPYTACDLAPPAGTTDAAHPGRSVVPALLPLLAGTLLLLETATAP
# CYP2C19 inhib = blockers of cytochrome P450 2C19 activity – biochemical, luminescence, ADME assay, primary screen. P33261. CYP2C19 Supersomes, luciferin-H EGE luminescence, 30 min. inhibition, % at 5 µM. hit rate 21% among 96,000;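 active = CYP2C19 inhibition above a set limit at 5 µM in the primary screen, cut at about 50% in these data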;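 also: plate controls were negative control wells for no effect and 2.5 mM tranylcypromine positive control for full effect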
# CYP2C9 act = human CYP2C9 activators, primary screen, biochemical, luminescence; Cytochrome P450 2C9 (Homo sapiens), P11712; recombinant CYP2C9, luciferin-H conversion; active compounds read high; factor 1 = untreated enzyme, 0 = blocked; activation factor at 5 µM; hit rate 1.4% among 96,000;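 active = activation factor of 2 or more for CYP2C9 at a 5 µM dose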;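 also: 0 = sulfaphenazole-blocked wells and 1 = vehicle-only wells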
# CYP2C19 act = human CYP2C19 activators, primary screen, biochemical, luminescence; Cytochrome P450 2C19 (Homo sapiens), P33261; recombinant CYP2C19, luciferin-H EGE luminescence; active compounds read high; 0 = fully inhibited enzyme, 1 = untreated enzyme; activation factor at 5 µM; 96,000 tested, under 10 active; AID 1025, 2008;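 active = activation factor of at least 2 at 5 µM in the primary screen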;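 also: 0 = wells with 2.5 mM tranylcypromine and 1 = vehicle-only wells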
# Active calls of the source: *; . = no result shown. The list is not random: actives were taken first. Their share in the collection is about 31%.
SMILES,CYP2C9 inh,PLAP act,CYP2C19 inhib,CYP2C9 act,CYP2C19 act
CCOC(=O)c1ccc(COC(=O)c2ccc3c(c2)-c2ccccc2C3=O)cc1,-2.4,0.9,17.5,1,0.8
CN(C)S(=O)(=O)N1CCN(S(=O)(=O)c2ccc3ccccc3c2)CC1,-6.7,1,6.1,1.1,0.9
COC(=O)c1ccc(OCCn2cnc3ccccc3c2=O)cc1,25.2,1,28.6,0.7,0.7
CCOC(=O)N1CCN(c2c(NCc3ccccn3)c(=O)c2=O)CC1,-17.0,0.9,27.1,1.2,0.7
CCc1nnc(NC(=O)CSc2nnc(-c3ccccc3O)n2-c2ccc(C)cc2)s1,-14.2,1,-6.7,1.1,1.1
CCOc1ccc2nc(NCCNC(=O)C3CC3)c(C)cc2c1,52.2*,1.7,55.7*,0.5,0.4
CC(C)CC(=O)NCCNC(=O)c1cc(OCC(F)(F)F)ccc1OCC(F)(F)F,87.2*,1,4.0,0.1,1
COc1ccccc1CNC(=O)C1=C(C)C(=O)OC12CCC(C)CC2 (centres undefined),72.1*,1.4,97.9*,0.3,0
N#CCC1c2ccccc2CCN1C(=O)Nc1cccc(Cl)c1 (centres undefined),42.2,0.8,34.4,0.6,0.7
COc1ccccc1NC(=O)CN1CCN(Cc2ccccc2)CC1,35.7,1.5,71.5*,0.6,0.3
CCS(=O)(=O)c1ccc2c(c1)N(S(=O)(=O)c1ccc(OC)cc1)CC(C(=O)O)O2 (centres undefined),.,1,.,.,.
CCN=C(NCC)SC1CC(=O)N(c2ccccc2)C1=O (centres undefined),-1.3,1.1,87.8*,1,0.1
COc1ccc(N2C(=O)C(Cl)=C(NCc3ccccc3)C2=O)cc1,95.6*,1,99.4*,0,0
O=C(C1CCCCC1)N(Cc1nc2sc3c(c2c(=O)[nH]1)CCCC3)Cc1cccs1,61.6*,1.3,30.4,0.4,0.7
Clc1ccc(CSc2nccn2Cc2ccccc2)cc1,-9.1,1.1,93.1*,1.1,0.1
Cc1cccc(OCC2=NS(=O)(=O)c3ccccc3N2)c1,51.1*,1.1,30.0,0.5,0.7
COc1ccc(CCNC(=O)c2nnn(-c3cccc(C)c3)c2N)cc1OC,68.0*,1.6,8.0,0.3,0.9
CCOC(=O)N1CCC(N2CC34C=CC(O3)C(C(=O)Nc3ccc(C(C)C)cc3)C4C2=O)CC1 (centres undefined),75.5*,1.7,15.8,0.2,0.8
COc1ccc(C(c2nnnn2Cc2cccs2)N2CCC(C(N)=O)CC2)c(OC)c1 (centres undefined),18.5,1.3,12.2,0.8,0.9
O=C(NCc1ccc2c(c1)OCO2)C(c1ccco1)N(C(=O)c1csnn1)c1ccccc1 (centres undefined),15.8,0.9,74.7*,0.8,0.3
CCOC(=O)C(NC(=O)Nc1cccc(C)n1)(OCC(F)(F)F)C(F)(F)F (centres undefined),37.8,0.8,20.3,0.6,0.8
O=C(CCCn1c(=O)[nH]c2ccsc2c1=O)NCc1cccs1,27.6,1.2,7.4,0.7,0.9
O=C(O)c1cccc(Cn2cc(Br)cn2)c1,-8.3,0.9,-4.6,1.1,1
O=C(CN1CCN(Cc2cccc(Cl)c2)C1=O)NCc1ccccn1,-11.9,1.2,-20.2,1.1,1.2
Cc1ccc(NC(=O)c2cc3c(s2)CCC3)cc1S(=O)(=O)N1CCOCC1,-0.3,1.1,-34.4,1,1.3
SMILES,CYP2C9 inh,PLAP act,CYP2C19 inhib,CYP2C9 act,CYP2C19 act
O=C(COC(=O)c1ccccn1)Nc1cc(Cl)ccc1Cl,-4.8,0.9,19.9,1,0.8
CCNc1nc(NC(C)C)nc(Oc2ccc(/C=N/O)cc2)n1,68.7*,0.8,5.3,0.3,0.9
Cc1cc2ccccc2n1CCNC(=O)COc1ccccc1,37.5,1.2,94.1*,0.6,0.1
C/C(=N\NC(N)=O)c1ccc(Cl)cc1,15.7,1.1,14.6,0.8,0.9
Cc1cccc2c1OCC/C2=N\NC(=O)COc1ccccc1,35.2,0.9,23.1,0.6,0.8
CCCCc1ccc(NC(=O)CSC2=C(C#N)C(c3ccco3)C3=C(CCCC3=O)N2)cc1 (centres undefined),91.8*,1,75.5*,0.1,0.2
CC(C)N(Cc1nc(-c2ccccc2)no1)C(=O)Cc1ccccc1,70.6*,1.6,89.4*,0.3,0.1
O=C(NCc1cccc(Cl)c1)c1ccco1,14.0,1,57.2*,0.9,0.4
C=CCCCCCCCCc1nc(=S)[nH][nH]1,50.4*,1.6,45.6,0.5,0.5
Cc1ccc(S(=O)(=O)Oc2ccccc2/C=N/NC(N)=S)cc1,-6.5,0.8,14.6,1.1,0.9
COc1ccc(/C=N/NC(=O)c2cccc([N+](=O)[O-])c2)cc1OC(=O)c1ccccc1,48.5,1.8,42.4,0.5,0.6
COc1ccc(/C=C/C(=O)Nc2cc(C(F)(F)F)ccc2Cl)cc1,-102.6,0.9,8.7,2*,0.9
CC(C)n1c(SCc2cc(=O)[nH]c3ccccc23)nc2c1c(=O)n(C)c(=O)n2C,38.0,0.9,6.1,0.6,0.9
CCC(C)NC(=O)CN(c1ccc(OC)cc1)S(=O)(=O)c1ccc(NC(C)=O)cc1 (centres undefined),56.7*,1.2,38.0,0.4,0.6
c1ccc(-c2ccccc2OCCn2cncn2)cc1,-79.6,1.1,96.9*,1.8,0
CCCNC(=O)CSc1nc(-c2cccs2)cc(C(F)(F)F)n1,77.4*,1,68.3*,0.2,0.3
COC(=O)C1CCN(S(=O)(=O)Cc2ccccc2)CC1,-12.6,1.3,63.4*,1.1,0.4
CN(Cc1ccccc1)C(=O)C1CCN(Cc2ccc(F)cc2)CC1,-6.8,1.7,7.1,1.1,0.9
COc1cccc(C(=O)N2CCSC2=S)c1,-26.2,1.1,61.7*,1.3,0.4
O=C(C1CCCN(S(=O)(=O)Cc2ccccc2)C1)N1CCC(Cc2ccccc2)CC1 (centres undefined),85.4*,1.9,96.8*,0.1,0
COc1ccc(CNc2nc3c(c(=O)n(Cc4ccc(Cl)cc4)c(=O)n3C)n2C)cc1,13.4,1.7,14.0,0.9,0.9
COc1ccc(Cl)cc1C(=O)N1CCN=C1SC,21.7,1,35.7,0.8,0.6
CCCC(=O)Nc1ccc(C(=O)NNC(=S)NC(=O)c2cccs2)cc1,27.8,2.4*,6.9,0.7,0.9
